Sampled rows, rich in hits. Any-hit rate of the full collection: about 1.8%.
KLF5 inh = kruppel-like factor 5 inhibition | DLD-1 KLF5 promoter-luciferase reporter, luminescence | inhibition, % at 5 µM | actives 0.23% (n = 290,000) | AID 1700;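 active means inhibition above a per-plate limit of that plate's mean compound inhibition plus 3 SD, cut at about 60% in these data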;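 further: 0% = DMSO wells and 100% = LY294002 at 200 µM; higher means less KLF5 promoter-driven luciferase light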
Ba/F3 V617F tox = loss of viability in JAK2V617F-driven Ba/F3 cells; Ba/F3 EpoR-JAK2V617F viability, ATP luminescence; actives 1.1% (n = 220,000); inhibition, % at 5.6 µM; AID 1446;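 active means inhibition above the campaign mean plus 3 SD over all tested compounds, cut at about 24% in these data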;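 further: cytokine-independent growth of Ba/F3 cells driven by EpoR plus mutant JAK2; 0% = DMSO-treated cells and 100% = JAK inhibitor I control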
APP transl inh = APP translation inhibition. actives 0.82% (n = 190,000). inhibition, % at 2 µM. SH-SY5Y APP 5'UTR-luciferase reporter, luminescence;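 active means inhibition above a set limit, derived from the sample mean plus 3 SD, cut at about 45% in these data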
BaF3 tox = reduces parental Ba/F3 cell viability, JAK2V617F counter-screen; CellTiter-Glo ATP luminescence; inhibition, % at 5.6 µM; actives 1.1% (n = 220,000); AID 1486;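 active means inhibition above a per-campaign cutoff, the mean inhibition of all tested compounds plus 3 SD, cut at about 27% in these data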;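 further: 0% = DMSO wells and 100% = JAK Inhibitor I control wells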
IEC-6 cytotox = kills IEC-6 intestinal cells in KLF5 counter-screen; IEC-6 cytotoxicity, luminescence viability; inhibition, % at 5 µM; actives 0.78% (n = 290,000); AID 1825; in the data active means inhibition above about 22%;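 further: 0% = plate median of test compound wells and 100% = cytotoxic reference compound wells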
The depositor's hits bear a star.

`CCOC(=O)c1[nH]c(C=O)c(C(=O)OCC)c1C` gave KLF5 inh 42.2, Ba/F3 V617F tox 4.0, APP transl inh 91.4*, BaF3 tox 2.9 and IEC-6 cytotox -4.2.
For Cc1ccc(NC(=O)c2ccc(CNS(=O)(=O)c3cccc(C(F)(F)F)c3)cc2)cc1 the results were KLF5 inh -20.9, Ba/F3 V617F tox 4.4, APP transl inh 17.0, BaF3 tox 33.2* and IEC-6 cytotox 5.2.
Screening CCOc1ccc2ccccc2c1C(=O)N1CCN(c2ccccc2)CC1 returned KLF5 inh 34.8, Ba/F3 V617F tox 46.3*, APP transl inh 8.6, BaF3 tox 42.4* and IEC-6 cytotox 24.6*.
For COc1ccccc1C(=O)Nc1ccc2c(c1)nc(CCNC(C)=O)n2C the results were KLF5 inh -53.0, Ba/F3 V617F tox 2.5, APP transl inh -63.2, BaF3 tox 6.3 and IEC-6 cytotox -1.2.
For O=C(O)c1sccc1Oc1ccc(NS(=O)(=O)c2cccc(F)c2)cc1 the results were KLF5 inh -46.3 and IEC-6 cytotox -1.6.
For CCOC(=O)C1(CC2CC2)CCN(Cc2ccc(OC)cc2F)CC1 the results were KLF5 inh 0.8, Ba/F3 V617F tox -1.5, APP transl inh 9.4, BaF3 tox 80.5* and IEC-6 cytotox 0.2.
O=C(COc1ccc(Oc2ccccc2)cc1)NCc1cn2ccccc2n1 was read as KLF5 inh 21.9, Ba/F3 V617F tox 31.1*, APP transl inh 18.2, BaF3 tox 26.6* and IEC-6 cytotox 37.4*.
Screening Cc1sc2ncnc(NCC(C)(C)N3CCOCC3)c2c1C returned KLF5 inh -7.7, Ba/F3 V617F tox 21.1, APP transl inh 8.8, BaF3 tox 36.7* and IEC-6 cytotox 4.8.
O=[N+]([O-])c1cc(-c2ncccn2)c([N+](=O)[O-])s1 was read as KLF5 inh 1.7, Ba/F3 V617F tox 4.0, APP transl inh 76.1*, BaF3 tox 1.5 and IEC-6 cytotox 5.3.
`CCC(C)N1CC(O)=C(c2nc3ccccc3[nH]2)C1=N` (stereo unspecified) gave KLF5 inh -35.4, Ba/F3 V617F tox -0.8, APP transl inh -34.7, BaF3 tox 89.8* and IEC-6 cytotox 5.2.
Screening COC(=O)c1cccc(C(=O)N2CCCC(Nc3ccc(C)c(C)c3)C2)c1 (stereo unspecified) returned KLF5 inh -11.0 and IEC-6 cytotox 0.1.
Screening CCOc1ccsc1C(=O)O returned KLF5 inh -17.2, Ba/F3 V617F tox -2.6, BaF3 tox -1.2 and IEC-6 cytotox -3.5.
Screening C/C(Cl)=C\Cn1c(NCCc2ccccc2)nc2c1c(=O)n(C)c(=O)n2C returned KLF5 inh -26.7, Ba/F3 V617F tox 2.7, APP transl inh 12.8, BaF3 tox 17.6 and IEC-6 cytotox -5.4.
`CCOC(=O)c1ccc(NC(=O)c2nc(SC)ncc2Cl)cc1` gave KLF5 inh -17.8 and IEC-6 cytotox -4.6.
Cc1ccc(C#CC[N+]2(CC#Cc3ccc(C)cc3)CCCCC2)cc1 was read as KLF5 inh 27.6, Ba/F3 V617F tox 95.8*, APP transl inh 10.3, BaF3 tox 77.7* and IEC-6 cytotox 14.7.
O=C1OCC2=C1C(c1ccc3c(c1)OCO3)Sc1ccccc1N2 (stereo unspecified) was read as KLF5 inh -14.9, Ba/F3 V617F tox 0.6, APP transl inh -9.3, BaF3 tox 7.7 and IEC-6 cytotox -1.7.
COc1cccc(N/C(C)=C/C(=O)c2ccc(Br)cc2)c1 was read as KLF5 inh 7.8, Ba/F3 V617F tox -2.1, APP transl inh -55.6, BaF3 tox 2.0 and IEC-6 cytotox -0.8.
`O=C(c1cccc(Br)c1)N1CCN(C(=O)N2CCOCC2)CC1` gave KLF5 inh -47.4, Ba/F3 V617F tox -1.2, APP transl inh 63.2*, BaF3 tox -3.3 and IEC-6 cytotox -0.7.
`Cc1cccc(N2CCN(C(=O)c3ccncc3)CC2)c1C` gave KLF5 inh 17.3, Ba/F3 V617F tox 5.2, APP transl inh 3.8, BaF3 tox 7.2 and IEC-6 cytotox 9.5.
`CC(=O)C1=C(O)C(=O)N(Cc2ccccc2)C1c1ccc(F)cc1` (stereo unspecified) gave KLF5 inh -9.2 and IEC-6 cytotox 3.1.
`CCN1/C(=C/C=C/C=C/c2sc3ccccc3[n+]2CC)Sc2ccccc21` gave KLF5 inh -7.6, Ba/F3 V617F tox 50.9*, APP transl inh 82.3*, BaF3 tox 48.2* and IEC-6 cytotox 4.7.
COc1ccc(-c2csc(NC(=S)NC(=O)/C=C/c3ccco3)n2)cc1OC was read as KLF5 inh -14.0, Ba/F3 V617F tox 3.0, APP transl inh 74.8*, BaF3 tox 3.2 and IEC-6 cytotox 13.6.
C#CC[N+]1(CC#Cc2cccc(C)c2)CCCCC1 was read as KLF5 inh 13.4, Ba/F3 V617F tox 76.2*, APP transl inh 7.2, BaF3 tox 67.3* and IEC-6 cytotox 1.4.
For O=C1/C(=C/c2cccc([N+](=O)[O-])c2)CCc2ccccc21 the results were KLF5 inh -27.6, Ba/F3 V617F tox 5.0, APP transl inh -8.3, BaF3 tox 4.7 and IEC-6 cytotox 2.3.
For CCN(CC)C(=S)Nc1ccc(Cl)c(Cl)c1 the results were KLF5 inh -14.0, Ba/F3 V617F tox 17.8, APP transl inh 15.7, BaF3 tox 31.8* and IEC-6 cytotox 3.1.
Cc1ccc(C)c(N(C)C(=O)CCS(=O)(=O)c2cccc3nonc23)c1 was read as KLF5 inh -49.5 and IEC-6 cytotox 0.5.
Screening CC(OC(=O)c1ccccc1Nc1ccc(SC(F)F)cc1)C(N)=O (stereo unspecified) returned KLF5 inh 7.2, Ba/F3 V617F tox 4.8, APP transl inh 8.2, BaF3 tox 11.8 and IEC-6 cytotox 27.6*.
CCOC(=O)C1CCCN(C(=O)/C=C/c2ccccc2[N+](=O)[O-])C1 (stereo unspecified) was read as KLF5 inh -6.1, Ba/F3 V617F tox -0.4, APP transl inh 19.4, BaF3 tox 5.7 and IEC-6 cytotox -3.3.
Cn1cc([N+](=O)[O-])c(C(=O)N/N=C/c2ccc3c(c2)OCO3)n1 was read as KLF5 inh -24.4, Ba/F3 V617F tox -2.7, APP transl inh -9.3, BaF3 tox 3.1 and IEC-6 cytotox -8.8.
For COc1ccc(-n2ncc3c(N4CCC(C)CC4)ncnc32)cc1 the results were KLF5 inh -42.9 and IEC-6 cytotox -5.8.
`COc1ccccc1NC(=O)C(C/C=C(\C)Cl)C(C)=O` (stereo unspecified) gave KLF5 inh -4.0, Ba/F3 V617F tox -1.2, APP transl inh -11.9, BaF3 tox -0.9 and IEC-6 cytotox 3.4.
Screening O=C(C[N+]1(CC#Cc2ccccc2)CCCCC1)c1ccccc1 returned KLF5 inh -6.8, Ba/F3 V617F tox 25.0*, APP transl inh -11.9, BaF3 tox 34.0* and IEC-6 cytotox 2.2.
Screening Cn1cccc/c1=N\c1cccc[n+]1C returned KLF5 inh -13.3, Ba/F3 V617F tox 72.6*, BaF3 tox 62.9* and IEC-6 cytotox 0.6.
O=C(O)c1ccc(S(=O)(=O)c2ccc3c(c2)C(=O)N(c2ccc(Br)cc2)C3=O)cc1 was read as KLF5 inh -27.0 and IEC-6 cytotox -3.9.
`Cc1ccccc1NC(=S)N(CCCN1CCCCC1)Cc1ccco1` gave KLF5 inh 13.0, Ba/F3 V617F tox 0.3, APP transl inh 5.0, BaF3 tox 5.1 and IEC-6 cytotox -2.6.

Screens deposited in PubChem by several laboratories.
